From the supplement of paper PMC10849652
Targets with a hit are over-represented here; the source holds about 8,800 in all. About 0.5% of all pairs of compound and target were hits. A number with no mark means an inactive call.

Experiments:
Test in all cases: log2 fold change, soluble protein after heating vs DMSO (PISA); higher = thermal stabilisation; K562 lysate, 10 uM; active = over 0.2 and 3.5 SD of the protein, either way, in both replicates (recomputed)
[1] = compound: NCC(=O)Nc1ccc(-n2nc(C(F)(F)F)cc2-c2ccc3c(ccc4ccccc43)c2)cc1
Outline: (§1)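 Pellets of K562 cells were dounce-homogenised in PBS pH 7.4 with 1 mM MgCl2, and the crude extract was held at 1 mg/mL protein for a 30 min treatment with 10 μM compound. Aliquots were heated for 3 min over 48°C-58°C and pooled before NP-40 was added to 0.5% at 4°C. The supernatant from 21,000xg for 90 min was quantified by TMTpro 16plex LC-MS/MS with channel sums equalised. Values are reported from duplicates as log-two fold change in thermal stability relative to solvent controls.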

[2] = compound: O=C(CCCCCCC(=O)Nc1ccccc1)NO [vorinostat]
Outline: as §1

[3] = compound: O=C(O)c1ccc2c(c1)nc(Nc1cccc(Cl)c1)c1ccncc12 [silmitasertib]
Outline: as §1

[4] = compound: O=C1NC(=O)C(c2cnc3ccccn23)=C1c1cn2c3c(cc(F)cc13)CN(C(=O)N1CCCCC1)CC2
Outline: as §1

[5] = compound: c1cn2cc(-c3ccc4cn[nH]c4c3)nc(Nc3ccc(N4CCOCC4)cc3)c2n1 [entospletinib]
Outline: as §1

## ABHD17A isoform 2 (UniProt Q96GS6)
UniProt Q96GS6, sequence (Q96GS6 whole entry, looked up): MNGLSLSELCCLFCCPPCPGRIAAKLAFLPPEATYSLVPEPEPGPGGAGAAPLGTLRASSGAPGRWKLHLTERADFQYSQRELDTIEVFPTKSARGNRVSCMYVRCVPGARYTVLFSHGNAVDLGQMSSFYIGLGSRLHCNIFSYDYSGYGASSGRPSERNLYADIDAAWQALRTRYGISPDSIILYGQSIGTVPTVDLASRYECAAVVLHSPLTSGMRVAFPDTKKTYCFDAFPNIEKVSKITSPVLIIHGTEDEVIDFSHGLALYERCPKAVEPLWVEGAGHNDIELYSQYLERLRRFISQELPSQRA
[1]
  log2 fold change: 0.001
[2]
  log2 fold change: 0.363 (active)
[3]
  log2 fold change: -0.059
[4]
  log2 fold change: -0.025
[5]
  log2 fold change: 0.043

## ALDH1L2 (UniProt Q3SY69)
UniProt Q3SY69, sequence (Q3SY69 whole entry, looked up): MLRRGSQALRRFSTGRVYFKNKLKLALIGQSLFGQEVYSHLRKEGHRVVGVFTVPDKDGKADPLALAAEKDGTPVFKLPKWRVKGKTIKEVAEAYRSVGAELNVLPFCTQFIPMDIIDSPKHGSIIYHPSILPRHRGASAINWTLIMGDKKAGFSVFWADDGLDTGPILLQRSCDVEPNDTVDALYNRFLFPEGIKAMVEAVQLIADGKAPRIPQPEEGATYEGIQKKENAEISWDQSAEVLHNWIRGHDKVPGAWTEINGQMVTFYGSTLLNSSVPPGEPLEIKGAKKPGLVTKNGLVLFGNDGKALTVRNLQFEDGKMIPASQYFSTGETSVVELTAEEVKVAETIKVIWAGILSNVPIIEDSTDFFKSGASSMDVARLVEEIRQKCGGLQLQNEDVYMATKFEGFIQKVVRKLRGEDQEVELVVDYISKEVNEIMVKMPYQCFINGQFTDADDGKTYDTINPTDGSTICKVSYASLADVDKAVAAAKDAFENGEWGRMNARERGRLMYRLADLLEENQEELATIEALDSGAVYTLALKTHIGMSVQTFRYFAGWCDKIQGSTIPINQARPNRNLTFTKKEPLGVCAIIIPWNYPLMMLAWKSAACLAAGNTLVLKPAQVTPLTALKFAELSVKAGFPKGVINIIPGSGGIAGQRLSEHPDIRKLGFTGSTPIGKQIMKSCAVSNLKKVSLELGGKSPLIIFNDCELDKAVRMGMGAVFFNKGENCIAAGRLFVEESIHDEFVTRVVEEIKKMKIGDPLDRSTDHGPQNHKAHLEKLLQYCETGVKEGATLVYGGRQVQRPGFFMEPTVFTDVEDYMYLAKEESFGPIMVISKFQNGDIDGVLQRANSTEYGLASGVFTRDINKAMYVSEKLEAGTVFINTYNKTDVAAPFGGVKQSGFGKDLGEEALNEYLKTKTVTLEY
[1]
  log2 fold change: 0.017
[2]
  log2 fold change: 0.106
[3]
  log2 fold change: 0.016
[4]
  log2 fold change: -0.027
[5]
  log2 fold change: 0.031

## ANXA2 isoform 2 (UniProt P07355)
[1]
  log2 fold change: -0.015
[2]
  log2 fold change: 0.023
[3]
  log2 fold change: -0.015
[4]
  log2 fold change: 0.003
[5]
  log2 fold change: 0.016

## AMD1 (UniProt P17707)
[1]
  log2 fold change: 0.071
[2]
  log2 fold change: -0.076
[3]
  log2 fold change: 0.062
[4]
  log2 fold change: 0.499
[5]
  log2 fold change: 0.211

## ANKRD54 (UniProt Q6NXT1)
UniProt Q6NXT1, sequence (Q6NXT1 whole entry, looked up): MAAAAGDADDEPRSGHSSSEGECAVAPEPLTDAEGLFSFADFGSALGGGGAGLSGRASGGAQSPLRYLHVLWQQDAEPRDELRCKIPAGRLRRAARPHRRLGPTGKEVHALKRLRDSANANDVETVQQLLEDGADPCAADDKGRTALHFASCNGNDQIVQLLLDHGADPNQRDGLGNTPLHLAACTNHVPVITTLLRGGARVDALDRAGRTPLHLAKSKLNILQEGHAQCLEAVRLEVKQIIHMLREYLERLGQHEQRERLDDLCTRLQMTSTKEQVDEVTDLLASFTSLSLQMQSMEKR
[1]
  log2 fold change: 0.023
[2]
  log2 fold change: -0.245 (active)
[3]
  log2 fold change: 0.007
[4]
  log2 fold change: -0.076
[5]
  log2 fold change: -0.006

## AK2 (UniProt P54819)
[1]
  log2 fold change: 0.024
[2]
  log2 fold change: 0.159
[3]
  log2 fold change: 0.007
[4]
  log2 fold change: -0.005
[5]
  log2 fold change: 0.012

## ANXA11 (UniProt P50995)
[1]
  log2 fold change: -0.003
[2]
  log2 fold change: -0.117
[3]
  log2 fold change: 0.044
[4]
  log2 fold change: -0.018
[5]
  log2 fold change: 0.031

## ANXA13 isoform 2 (UniProt P27216)
UniProt P27216, sequence (P27216 whole entry, looked up): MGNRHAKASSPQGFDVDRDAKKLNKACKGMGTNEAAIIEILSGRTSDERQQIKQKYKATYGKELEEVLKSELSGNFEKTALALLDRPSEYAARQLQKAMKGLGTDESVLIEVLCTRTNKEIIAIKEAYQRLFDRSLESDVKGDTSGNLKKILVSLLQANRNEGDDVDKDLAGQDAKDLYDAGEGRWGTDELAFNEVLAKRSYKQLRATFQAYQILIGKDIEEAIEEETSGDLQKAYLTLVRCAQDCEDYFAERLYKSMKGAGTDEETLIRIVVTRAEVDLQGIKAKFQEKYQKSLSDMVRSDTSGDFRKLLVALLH
[1]
  log2 fold change: -0.084
[2]
  log2 fold change: 0.004
[3]
  log2 fold change: 0.024
[4]
  log2 fold change: 0.02

## AKT1 (UniProt P31749)
[1]
  log2 fold change: -0.051
[2]
  log2 fold change: -0.192
[3]
  log2 fold change: -0.012
[4]
  log2 fold change: -0.024
[5]
  log2 fold change: -0.005

## ARAF (UniProt P10398)
UniProt P10398, sequence (P10398 whole entry, looked up): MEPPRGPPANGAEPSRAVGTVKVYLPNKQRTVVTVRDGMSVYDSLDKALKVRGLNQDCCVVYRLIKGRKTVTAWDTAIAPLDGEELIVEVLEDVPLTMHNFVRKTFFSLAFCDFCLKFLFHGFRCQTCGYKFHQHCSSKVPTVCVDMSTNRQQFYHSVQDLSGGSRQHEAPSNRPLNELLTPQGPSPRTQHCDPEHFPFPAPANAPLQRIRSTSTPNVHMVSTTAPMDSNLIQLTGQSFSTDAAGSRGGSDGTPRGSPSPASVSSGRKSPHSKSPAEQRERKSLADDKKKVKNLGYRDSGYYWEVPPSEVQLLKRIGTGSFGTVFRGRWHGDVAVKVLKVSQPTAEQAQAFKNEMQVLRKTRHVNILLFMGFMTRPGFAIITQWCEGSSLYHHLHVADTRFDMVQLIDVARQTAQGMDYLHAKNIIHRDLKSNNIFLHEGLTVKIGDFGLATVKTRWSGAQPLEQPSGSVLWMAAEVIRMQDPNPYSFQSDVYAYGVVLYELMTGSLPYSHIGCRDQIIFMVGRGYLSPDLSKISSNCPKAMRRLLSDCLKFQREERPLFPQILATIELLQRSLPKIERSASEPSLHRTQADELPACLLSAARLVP
[1]
  log2 fold change: -0.072
[2]
  log2 fold change: -0.487 (active)
[3]
  log2 fold change: -0.023
[4]
  log2 fold change: 0.019
[5]
  log2 fold change: -0.011

## AGTPBP1 (UniProt Q9UPW5)
[1]
  log2 fold change: 0.125
[2]
  log2 fold change: -0.033
[3]
  log2 fold change: -0.012
[4]
  log2 fold change: 0.11
[5]
  log2 fold change: 0.035

## AKAP11 (UniProt Q9UKA4)
[1]
  log2 fold change: -0.066
[2]
  log2 fold change: -0.164
[3]
  log2 fold change: 0.019
[4]
  log2 fold change: -0.057
[5]
  log2 fold change: 0.015

## ABL1 isoform 2 (UniProt P00519)
UniProt P00519, sequence (P00519 whole entry, looked up): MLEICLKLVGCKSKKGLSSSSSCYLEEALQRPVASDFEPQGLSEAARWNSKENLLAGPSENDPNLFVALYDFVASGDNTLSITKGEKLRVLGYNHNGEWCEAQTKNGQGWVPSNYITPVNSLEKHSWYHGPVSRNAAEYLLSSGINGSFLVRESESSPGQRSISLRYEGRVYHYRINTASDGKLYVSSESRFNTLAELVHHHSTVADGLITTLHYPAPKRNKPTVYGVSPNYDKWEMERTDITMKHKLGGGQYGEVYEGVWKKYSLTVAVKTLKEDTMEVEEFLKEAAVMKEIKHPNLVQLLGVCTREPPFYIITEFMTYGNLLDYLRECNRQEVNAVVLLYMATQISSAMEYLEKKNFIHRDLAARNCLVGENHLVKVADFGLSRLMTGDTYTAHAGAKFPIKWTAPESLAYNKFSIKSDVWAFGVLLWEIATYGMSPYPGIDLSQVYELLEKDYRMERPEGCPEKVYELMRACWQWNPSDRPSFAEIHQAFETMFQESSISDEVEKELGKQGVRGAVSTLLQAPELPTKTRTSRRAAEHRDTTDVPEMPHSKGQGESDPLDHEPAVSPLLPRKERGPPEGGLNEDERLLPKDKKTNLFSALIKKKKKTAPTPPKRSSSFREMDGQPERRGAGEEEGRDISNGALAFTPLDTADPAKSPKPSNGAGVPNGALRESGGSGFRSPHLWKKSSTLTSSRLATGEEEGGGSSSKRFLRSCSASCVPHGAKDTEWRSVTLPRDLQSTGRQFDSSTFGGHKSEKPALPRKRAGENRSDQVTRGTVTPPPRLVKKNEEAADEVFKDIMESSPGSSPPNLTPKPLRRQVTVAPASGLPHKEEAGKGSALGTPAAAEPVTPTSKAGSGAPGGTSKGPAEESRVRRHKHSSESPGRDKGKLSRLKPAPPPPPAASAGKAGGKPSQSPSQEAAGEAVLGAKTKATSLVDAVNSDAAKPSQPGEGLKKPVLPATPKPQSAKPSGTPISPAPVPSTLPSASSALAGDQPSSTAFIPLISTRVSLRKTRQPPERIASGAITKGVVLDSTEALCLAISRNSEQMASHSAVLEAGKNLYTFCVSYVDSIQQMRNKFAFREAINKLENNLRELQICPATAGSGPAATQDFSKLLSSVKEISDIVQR
[1]
  log2 fold change: -0.003
[2]
  log2 fold change: -0.328 (active)
[3]
  log2 fold change: -0.019
[4]
  log2 fold change: -0.042
[5]
  log2 fold change: -0.008

## AFF4 (UniProt Q9UHB7)
[1]
  log2 fold change: -0.119
[2]
  log2 fold change: 0.078
[3]
  log2 fold change: -0.04
[4]
  log2 fold change: -0.031
[5]
  log2 fold change: -0.088

## ANKRD40 (UniProt Q6AI12)
UniProt Q6AI12, sequence (Q6AI12 whole entry, looked up): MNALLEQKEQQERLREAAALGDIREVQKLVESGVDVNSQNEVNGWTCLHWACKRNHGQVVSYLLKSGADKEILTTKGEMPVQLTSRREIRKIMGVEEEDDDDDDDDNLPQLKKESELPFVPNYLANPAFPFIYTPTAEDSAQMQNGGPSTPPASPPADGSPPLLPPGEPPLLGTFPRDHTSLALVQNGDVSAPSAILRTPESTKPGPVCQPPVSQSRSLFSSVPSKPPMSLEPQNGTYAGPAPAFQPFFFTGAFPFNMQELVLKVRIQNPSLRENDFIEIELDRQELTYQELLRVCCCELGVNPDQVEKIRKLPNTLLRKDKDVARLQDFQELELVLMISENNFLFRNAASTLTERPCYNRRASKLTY
[1]
  log2 fold change: 0.914 (active)
[2]
  log2 fold change: -0.217
[3]
  log2 fold change: -0.088
[4]
  log2 fold change: 0.007
[5]
  log2 fold change: -0.057

## ANKRD52 (UniProt Q8NB46)
[1]
  log2 fold change: -0.043
[2]
  log2 fold change: -0.491 (active)
[3]
  log2 fold change: 0.063
[4]
  log2 fold change: -0.023
[5]
  log2 fold change: -0.057

## AGGF1 (UniProt Q8N302)
[1]
  log2 fold change: 0.135
[2]
  log2 fold change: 0.059
[3]
  log2 fold change: -0.06
[4]
  log2 fold change: 0
[5]
  log2 fold change: -0.015

## ACSL4 (UniProt O60488)
[1]
  log2 fold change: 0.137
[2]
  log2 fold change: -0.321 (active)
[3]
  log2 fold change: 0.066
[4]
  log2 fold change: -0.002
[5]
  log2 fold change: 0.014

## ANXA5 (UniProt P08758)
UniProt P08758, sequence (P08758 whole entry, looked up): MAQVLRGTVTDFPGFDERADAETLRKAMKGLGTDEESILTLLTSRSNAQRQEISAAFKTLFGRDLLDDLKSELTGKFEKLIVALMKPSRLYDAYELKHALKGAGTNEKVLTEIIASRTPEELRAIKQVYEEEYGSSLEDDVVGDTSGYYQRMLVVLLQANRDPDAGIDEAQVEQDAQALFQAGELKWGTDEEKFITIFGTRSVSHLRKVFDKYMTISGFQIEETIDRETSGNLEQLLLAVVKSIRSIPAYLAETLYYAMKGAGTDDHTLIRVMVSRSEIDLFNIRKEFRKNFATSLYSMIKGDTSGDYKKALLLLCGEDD
[1]
  log2 fold change: -0.008
[2]
  log2 fold change: 0.056
[3]
  log2 fold change: 0.021
[4]
  log2 fold change: -0.017
[5]
  log2 fold change: 0.006

## ARHGAP25 isoform 4 (UniProt P42331)
[1]
  log2 fold change: 0.027
[2]
  log2 fold change: -0.377 (active)
[3]
  log2 fold change: 0.011
[4]
  log2 fold change: -0.038
[5]
  log2 fold change: 0.009

## ABI1 isoform 9 (UniProt Q8IZP0)
[1]
  log2 fold change: 0.046
[2]
  log2 fold change: 0.026
[3]
  log2 fold change: -0.025
[4]
  log2 fold change: 0.03
[5]
  log2 fold change: 0.018

## ABCF2 isoform 2 (UniProt Q9UG63)
UniProt Q9UG63, sequence (Q9UG63 whole entry, looked up): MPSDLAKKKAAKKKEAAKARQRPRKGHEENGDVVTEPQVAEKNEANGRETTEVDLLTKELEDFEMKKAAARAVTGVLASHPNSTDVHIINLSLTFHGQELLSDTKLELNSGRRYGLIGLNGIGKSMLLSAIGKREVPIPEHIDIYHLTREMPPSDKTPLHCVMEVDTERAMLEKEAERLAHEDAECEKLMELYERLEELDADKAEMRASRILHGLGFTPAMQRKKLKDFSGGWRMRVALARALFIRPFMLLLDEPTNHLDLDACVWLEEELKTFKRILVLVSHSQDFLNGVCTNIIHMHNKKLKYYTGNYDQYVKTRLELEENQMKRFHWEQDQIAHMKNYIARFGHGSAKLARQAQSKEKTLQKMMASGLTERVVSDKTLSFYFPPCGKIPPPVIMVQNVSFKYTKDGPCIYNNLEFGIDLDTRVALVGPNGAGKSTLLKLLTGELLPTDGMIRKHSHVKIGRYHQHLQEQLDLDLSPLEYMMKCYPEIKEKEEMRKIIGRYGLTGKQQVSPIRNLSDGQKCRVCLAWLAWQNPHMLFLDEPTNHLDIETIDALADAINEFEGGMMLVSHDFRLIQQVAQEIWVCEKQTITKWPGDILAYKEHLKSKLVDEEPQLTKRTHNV
[1]
  log2 fold change: 0.103
[2]
  log2 fold change: -0.326 (active)
[3]
  log2 fold change: 0.054
[4]
  log2 fold change: 0.016
[5]
  log2 fold change: -0.028

## ADAR isoform 4 (UniProt P55265)
[1]
  log2 fold change: -0.029
[2]
  log2 fold change: -0.35 (active)
[3]
  log2 fold change: 0.019
[4]
  log2 fold change: -0.031
[5]
  log2 fold change: 0.022

## ABHD12 isoform 2 (UniProt Q8N2K0)
[1]
  log2 fold change: -0.003
[2]
  log2 fold change: 0.392 (active)
[3]
  log2 fold change: -0.026
[4]
  log2 fold change: -0.023
[5]
  log2 fold change: -0.023
